The source of these data is PubChem BioAssay (EPA / NIEHS).

Test [1] in a line: CCTE_Shafer_MEA_dev_LDH: CCTE's Lactate Dehydrogenase Assay for Cytotoxicity in the Neural Network Formation Assay, Shafer Lab (AID 2284068; active = hit-call score of the fitted dose curve at least 0.9, where 1 is the maximum;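 note: exposure for twelve days from plating with re-dosing on DIV 5 and 9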). In outline: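 Developing rat cortical networks on MEA plates are exposed to compound for 12 days from plating. LDH activity is measured spectrophotometrically, with DMSO as baseline.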
A short description of test [2]: CCTE_Shafer_MEA_dev_AB: CCTE's Alamar Blue Assay for Cytotoxicity in the Neural Network Formation Assay, Shafer Lab (AID 2284083; active = hit-call score of the fitted dose curve at least 0.9, where 1 is the maximum;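 note: resazurin reduction fluorescence as viability of cultured neurons; twelve days of exposure from plating with re-dosing on DIV 5 and 9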). The gist of the method:
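Cytotoxicity companion to the developmental MEA: primary rat cortical neurons, 12-day exposure starting day 0, compound refreshed DIV 5 and 9; resazurin fluorescence, fitted against DMSO vehicle.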
Background: Resazurin is reduced to fluorescent resorufin, in cell work by metabolically active cells.

A short description of test [3]: CCTE_Shafer_MEA_dev_mutual_information_norm: CCTE's Neural Network Formation Assay for Mutual Information Normalization, Shafer Lab (AID 2284091).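 For AC50: mutual information between electrodes summarised as area under curve across four recording days; potency is for a decrease in mutual information relative to DMSO.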 The gist of the method:
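Shared information across electrodes, tracked on days 5, 7, 9 and 12 of network development and collapsed as trapezoidal area under the curve. Rat cortical cultures were treated continuously from plating, with treatment renewed at feeds on DIV 5 and 9; DMSO baseline, negative-direction fit.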

Test [4] is described as follows: CCTE_Shafer_MEA_dev_correlation_coefficient_mean: CCTE's Neural Network Formation Assay for Mean Correlation Coefficient, Shafer Lab (AID 2284093).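 For AC50: well mean pairwise spike train correlation integrated as AUC over recording days 5 to 12; potency fitted for loss of correlation relative to DMSO vehicle wells.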 The gist of the method: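 Extracellular firing from rat cortical networks on 48-well MEAs, DMSO-referenced, negative fitting direction. Compound present from plating to DIV12; mean pairwise correlation per well integrated over DIV5–12 recordings by trapezoidal AUC.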

Test [5] in a line: CCTE_Shafer_MEA_acute_LDH: CCTE's Lactate Dehydrogenase Assay for Cytotoxicity in the Neural Acute Assay, Shafer Lab (AID 2284086; active = hit-call score of the fitted dose curve at least 0.9, where 1 is the maximum;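 note: active means LDH release rises above DMSO vehicle level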). In outline:
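LDH absorbance at 490 nm in medium taken right after 40-min compound exposure; rat primary cortical neuron networks on MEA plates, days post-plating 13 or 15. Increase over DMSO baseline scored as cytotoxicity.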

Test [6] can be described thus: UKN2_HCS_IMR90_neural_migration: University of Konstanz (UKN) Leist Lab Neural Crest Cell Migration Assay in human induced IMR90 Pluripotent Stem Cells (UKN2) (AID 2284204). The following applies: actives raise or lower the signal. In outline:
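High-content imaging of calcein-AM and Hoechst stained cells quantifies migration into a stopper-defined gap after 24 h compound exposure. Neural crest cells from IMR90 iPSC migrated 24 h in EGF/FGF N2-S medium before dosing; DMSO baseline.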

Test [7] can be described thus: IUF_NPC1b_proliferation_BrdU_72hr: Leibniz Research Institute for Environmental Medicine (IUF) 72-hour Neural Progenitor Cell Bromodeoxyuridine (BrdU) Proliferation Assay (NPC1b) (AID 2284207). In outline:
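Human fetal cortex-derived (GW 16-19) neural progenitor spheres, 0.25-0.35 mm, one per well in EGF/FGF proliferation medium, exposed to compound for 72 h at 37C, pH 7.2-7.6. BrdU incorporation over the final 16 h read by luminescence ELISA, relative to DMSO.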

Test [8] in a line: IUF_NPC1a_proliferation_area_72hr: Leibniz Research Institute for Environmental Medicine (IUF) 72-hour Neural Progenitor Cell Proliferation Area Assay (NPC1a) (AID 2284208). The gist of the method: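 hNPC spheres (human fetal cortex, GW 16-19), one per poly-Hema U-bottom well; EGF+FGF medium; dosed day 0, no re-dosing; 72 h, 37C, 5% CO2; phase-contrast sphere area; DMSO = baseline; minus-GF = positive ctrl.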

A short description of test [9]: IUF_NPC1_viability_72hr: Viability Assessment at 72 hours in the Leibniz Research Institute for Environmental Medicine (IUF) Neural Progenitor Cell Proliferation Assay (NPC1) (AID 2284209). In outline: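 Alamar blue fluorescence (RFU) after 72 h exposure, normalized to DMSO baseline. hNPC spheres from GW 16-19 fetal cortex, single sphere per well in growth-factor medium; no compound renewal.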

Test [10] in a line: CCTE_Mundy_HCI_Cortical_Synap_Neur_Matur_NeuriteSpotCountPerNeuriteLength: CCTE's Synaptogenesis and Neurite Maturation Assay in rat cortical cells for Neurite Spot Count per Neurite Length, Mundy Lab (AID 2284210). The gist of the method:
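Synaptophysin spots per unit neurite length, measured by automated imaging of MAP2/synaptophysin/Hoechst-stained neurons. Cultures from rat cortex received chemical at DIV 7 with media change through DIV 12; glial growth arrested by AraC at DIV 5; DMSO baseline.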

Test [11] in a line: CCTE_Mundy_HCI_Cortical_Synap_Neur_Matur_BPCount: CCTE's Synaptogenesis and Neurite Maturation Assay in rat cortical cells for Branch Point Count, Mundy Lab (AID 2284211). The gist of the method: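 In this multiplexed morphology assay, cortical cells from rat receive chemicals at DIV 7 and are fixed at DIV 12, then immunostained and imaged; branch points are counted, with DMSO as baseline.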

A short description of test [12]: CCTE_Mundy_HCI_Cortical_NOG_NeuriteCount: CCTE's Neurite Outgrowth Assay in rat cortical cells for Neurite Count, Mundy Lab (AID 2284212).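 Note: cells fixed about two days after chemical exposure began.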 In outline: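 Rat cortical primary cells; compound added 2 h post-plating, 1/10 dilution of working solution. Anti-betaIII-tubulin/AF488 ICC; ArrayScan neurite count vs DMSO.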
The nature of test [13]: CCTE_Mundy_HCI_Cortical_NOG_NeuriteLength: CCTE's Neurite Outgrowth Assay in rat cortical cells for Neurite Length, Mundy Lab (AID 2284213).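 For AC50: neurites imaged about 48 to 50 h after chemical exposure began.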 In outline: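 First, rat primary cortical cells were plated and, 2 h later, given test chemical as a 1/10 dilution. Finally, βIII-tubulin immunostaining enabled automated imaging of neurite length.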
Test [14] can be described thus: CCTE_Mundy_HCI_Cortical_Synap_Neur_Matur_NeuriteLength: CCTE's Synaptogenesis and Neurite Maturation Assay in rat cortical cells for Neurite Length, Mundy Lab (AID 2284214). The gist of the method:
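Read-out: high-content imaging of MAP2-labelled neurites, with synaptophysin and Hoechst co-stain, in rat cortical cultures fixed at DIV 12. Activity fitted in positive direction relative to DMSO baseline.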

A short description of test [15]: CCTE_Mundy_HCI_Cortical_Synap_Neur_Matur_NeuriteSpotCountPerNeuron: CCTE's Synaptogenesis and Neurite Maturation Assay in rat cortical cells for Neurite Spot Count per Neuron Count, Mundy Lab (AID 2284215). In outline:
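Read-out: neurite-associated synaptophysin puncta per neuron, imaged by high-content analysis after MAP2, synaptophysin and Hoechst staining. Rat primary cortical cultures, dosed DIV 7 through DIV 12; DMSO served as baseline.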

Test [16] is described as follows: CCTE_Shafer_MEA_acute_AB: CCTE's Alamar Blue Assay for Cytotoxicity in the Neural Acute Assay, Shafer Lab (AID 2284069; active = hit-call score of the fitted dose curve at least 0.9, where 1 is the maximum;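 note: active compounds lower the viability signal compared with DMSO wells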). In outline:
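Cytotoxicity endpoint for acute MEA exposures of primary rat cortical neurons on day 13 or 15. Resazurin reduction is read fluorescently at 544/590 nm, with DMSO as the negative-control baseline.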

The structures appear in SMILES notation. Where “and” joins values, the source holds several entries; their conditions need not be identical. Identical values can stand only once. Inconclusive results are not listed. More than one record can exist for a structure, and the calls need not agree. Calls of active or inactive are those of the source. Rule for the calls, unless noted: active = hit-call score of the fitted dose curve at least 0.9, where 1 is the maximum; inactive = score below 0.9.

For orientation: AC50 means the midpoint of the concentration-response curve, whichever way the signal moves.

Consider `O=C1C2CC=CCC2C(=O)N1SC(Cl)(Cl)Cl` (stereo not drawn), for which the concentration at half-maximal activity (AC50) in [1] is 15.9 µM (active) and 13.8 µM (active); in [2], 16.1 µM (active) and 14.7 µM (active); in test [4] it was 9.85 µM (active). Further, the molecule was called inactive in [3].

Turning to `Cc1c(COC(=O)[C@@H]2[C@H](/C=C(\Cl)C(F)(F)F)C2(C)C)cccc1-c1ccccc1`, the AC50 in test [1] is 17.5 µM (active) and 11.2 µM (active); in test [2] it was 14.6 µM (active) and 14.9 µM (active); in test [3], 142 nM (active) and 269 nM (active); in [4] it was 395 nM (active) and 497 nM (active); in test [7], 0.97 µM (active); in [10], 3.2 µM (active). Also, the AC50 was 2.71 µM (active) in test [11]; 27.8 µM (active) in test [12]; 26.9 µM (active) in test [13]; 3.7 µM (active) in test [14]; 3.15 µM (active) in [15]. The call in test [5], in [6], in test [8] and in [9] was inactive.

As for `CC1(C)C(C(=O)OC(C#N)c2cccc(Oc3ccccc3)c2)C1(C)C` (stereo not drawn), the AC50 was 17.8 µM (active) in [1], 1.98 µM (active) in test [2], 1.01 µM (active) in test [3] and 4.17 µM (active) in test [4].

`O=C(Nc1ccccc1-c1ccc(Cl)cc1)c1cccnc1Cl`: the AC50 in test [1] is 50 µM (active); in [2] it was 77.7 µM (active); in [3], 18.3 µM (active); in test [4], 9.92 µM (active). For the same molecule, the molecule was called inactive in test [1], in [2], in [5], in test [3], in test [4] and in [6]. For the same molecule, the result in test [7], in test [8], in [9], in test [10], in test [11] and in test [12] was inactive. The call in [13], in test [14] and in test [15] was inactive.

As for `N#CN=C1SCCN1Cc1ccc(Cl)nc1`, the molecule was classed as inactive in [1], in test [16], in test [5], in test [3], in test [4] and in test [7]. In addition, the call in test [8], in [9], in test [10], in test [11], in test [12] and in test [13] was inactive. For the same molecule, the outcome in test [14] and in test [15] was inactive.

In the case of `CCCN(CC)CC1COC2(CCC(C(C)(C)C)CC2)O1` (stereo not drawn), the AC50 in test [1] was 0.168 µM (active); in test [2] it was 0.246 µM (active); in test [3], 0.119 µM (active); in [4], 0.281 µM (active).

For the molecule `COP(=O)(OC)O/C(C)=C/C(=O)N(C)C`, the call in [1], in [2], in [3], in test [4], in [10] and in [11] was inactive. Besides, the molecule was classed as inactive in test [12], in test [13], in test [14] and in [15].

Turning to `CC(C)N1C(=O)c2ccccc2NS1(=O)=O`, the result in test [5] was inactive.

For the molecule `CS(=O)(=O)c1cc(C(F)(F)F)ccc1C(=O)c1cnoc1C1CC1`, the call in test [3], in [4], in test [6], in test [7], in test [8] and in test [9] was inactive. Also, the molecule was called inactive in [10], in test [11], in [12], in [13], in test [14] and in test [15].

Take `CCCCC(O)(Cn1cncn1)c1ccc(Cl)cc1Cl` (stereo not drawn): in test [5], the molecule was classed as inactive.

As to `CN/C(=N\[N+](=O)[O-])NCc1cnc(Cl)s1`, the call in test [1], in test [3], in [4], in [7], in [8] and in test [9] was inactive. Also, the call in [10], in test [11], in test [12], in [13], in [14] and in [15] was inactive.

For `N#Cc1c[nH]cc1-c1cccc2c1OC(F)(F)O2`, in test [5], the outcome was inactive.

Regarding `CC(C)(C)C(=O)C(Oc1ccc(Cl)cc1)n1cncn1` (stereo not drawn), the AC50 in test [1] was 37.5 µM (active); in [2], 38.6 µM (active); in test [4], 41.6 µM (active); in test [7], 0.513 µM (active); in test [11], 9.82 µM (active); in [14], 7.05 µM (active). For the same molecule, in [15], the AC50 is 7.48 µM (active). The call in [3], in test [6], in test [8], in test [9], in test [10] and in [12] was inactive. For the same molecule, in test [13], the outcome was inactive.

For `CCNC(=O)NC(=O)C(C#N)=NOC`, the molecule was called inactive in test [1], in test [2], in test [3], in test [4], in test [7] and in test [8]. Further, the outcome in [9], in test [10], in test [11], in [12], in test [13] and in test [14] was inactive. The molecule was called inactive in test [15].

As to `Nc1c(Cl)c(F)nc(OCC(=O)O)c1Cl`, the result in test [16] and in test [5] was inactive.

For `Clc1nc(Cl)nc(Nc2ccccc2Cl)n1`, the outcome in [16] and in test [5] was inactive.

For `CCSC(=O)N1CCCCCC1`, the call in test [1], in [2], in test [3], in [4], in test [6] and in test [7] was inactive. The molecule was called inactive in [8], in test [9], in test [10], in test [12], in test [13] and in test [14]. Besides, the molecule was classed as inactive in test [15].

In the case of `Cn1c(-c2ccccc2)cc(-c2ccccc2)[n+]1C`, the molecule was called inactive in test [16] and in [5].

For the molecule `CCOc1cc(C(C)(C)C)ccc1C1COC(c2c(F)cccc2F)=N1` (stereo not drawn), in test [5], the molecule was classed as inactive.

In the case of `CC(C)C1(C)N=C(c2ncccc2C(=O)O)NC1=O` (stereo not drawn), the molecule was called inactive in test [16] and in [5].

For `CC1(C)CCC(=Cc2ccc(Cl)cc2)C1(O)Cn1cncn1` (stereo not drawn), the result in [16] and in test [5] was inactive.

Turning to `Cc1ccc(N=CN(C)C=Nc2ccc(C)cc2C)c(C)c1`, the molecule was classed as inactive in [16].

Take `COP(=S)(OC)Oc1ccc([N+](=O)[O-])c(C)c1`: the result in test [1], in test [2], in [3] and in test [4] was inactive.

For the molecule `COCC(=O)N(c1c(C)cccc1C)C(C)C(=O)OC` (stereo not drawn), in [5], the molecule was called inactive.

Take `CC(C)N1C(=O)N(c2ccccc2)CSC1=NC(C)(C)C`: the molecule was classed as inactive in [16] and in [5].

Consider `CCOc1nc(F)cc2nc(S(=O)(=O)Nc3c(Cl)cccc3Cl)nn12`, for which, in [16], the outcome was inactive.

As to `CCCC(=NOCC)C1=C(O)CC(CC(C)SCC)CC1=O` (stereo not drawn), in test [5], the call was inactive.
